Bioassay records (PubChem)
Sampled rows, rich in hits. Any-hit rate of the full collection: about 6.6%.
SW480 rereplic – inducers of DNA re-replication in SW480 colon cancer cells | SW480 DNA re-replication, Hoechst DNA content imaging, 48 h | Potency, µM (series often up to 46.1 µM), inactives show at the top dose re-replication activation, hits mostly activators | hit rate 1.8% among 340,000 | AID 624297; note: % of control where 0% means no effect; nearly all actives have a fitted effect of over 55% in size
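Hoechst fluorescence of nuclei (405 nm excitation, 500-530 nm emission) measured by plate-scanning imager after 48 hr compound exposure at 37 C; re-replication scored as increased number of nuclei with elevated intensity.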
MCF10A rerep – inducers of DNA re-replication in MCF 10A breast cells | MCF 10A DNA re-replication, Hoechst nuclear intensity, 48 h | Potency, µM (top dose mostly 46.1 µM), inactives show top-dose activity, positive = re-replication, most hits filed as activators | hit rate 2.9% among 350,000 | AID 624296; note: % of control where 0% means no effect; nearly all actives have a fitted effect of over 50% in size
KB-V1 cytotox – KB-V1 MDR subline cytotoxicity; KB-V1 MDR cells viability, CellTiter-Glo, 72 h; Potency, µM (highest dose often 46.1 µM), usual class: cytotoxic; hit rate 3.4% among 400,000; AID 1347076; note: % is set by controls: 0 for no effect and ±100 for the full control effect; nearly all actives have a fitted effect of over 60% in size
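qHTS viability screen in drug-selected KB-V1 MDR cells: 72 h compound treatment at 37 degrees C, ATP luminescence end point.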
RGS4 inhibitor – human RGS4 inhibition | P49798 | Potency, µM (doses to about 114 µM), inactives show at the top dose activity change, negative = inhibition, actives largely listed as inhibitors | hit rate 0.039% among 390,000 | Transcreener GDP fluorescence polarization, RGS4-accelerated GTP hydrolysis; note: % is set by controls: 0 for no effect and ±100 for the full control effect; nearly all actives have a fitted effect of over 75% in size
Target sequence (P49798 whole entry, looked up): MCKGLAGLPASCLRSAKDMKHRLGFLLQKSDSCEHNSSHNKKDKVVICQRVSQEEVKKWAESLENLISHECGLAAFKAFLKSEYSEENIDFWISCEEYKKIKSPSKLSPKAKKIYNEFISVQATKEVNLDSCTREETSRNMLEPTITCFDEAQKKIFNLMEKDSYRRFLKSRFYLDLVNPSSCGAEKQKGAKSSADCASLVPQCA
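MLSMR compounds (23 nl, pin-transferred) preincubated 10 min at room temperature with a 500nM (2x) first reagent, then RGS4 at 900nM (2x) plus Transcreener GDP mix added; fluorescence polarization (620/688 nm) read before and after 90 min at 30 °C.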
KB-3-1 tox – kills parental KB-3-1 adenocarcinoma cells | hit rate 1.4% among 400,000 | AID 1347075 | KB-3-1 viability, CellTiter-Glo ATP luminescence, 72 h | Potency, µM (highest dose often 46.1 µM), most hits filed as cytotoxic; note: % is set by controls: 0 for no effect and ±100 for the full control effect; nearly all actives have a fitted effect of over 60% in size
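Here the drug-naive KB-3-1 line serves as comparator for MDR sub-line selectivity; cells received compound titrations, 72 h at 37 °C, then CellTiter-Glo readout.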
PTAP TSG101 blk – blocks PTAP/TSG101 interaction to inhibit HIV-1 budding; 340,000 tested, under 10 active; Q99816; Fluorescence polarization, FITC-PTAP peptide / Tsg101 binding; Potency, µM (titrated, usually from 115 µM), for the others: at the top dose activity change, negative = inhibition, actives largely listed as inhibitors; active = well fitted inhibition curve with a large enough effect in the main read-out, with a control signal flat, not every such curve was filed as active; inconclusive = small, poorly fitted or top-dose-only effect, or effect the other way, or a change in a side signal; inactive = no such curve, though single readings can be large or run the other way; note: % of control where 0% means no effect
Target sequence (Q99816 whole entry, looked up): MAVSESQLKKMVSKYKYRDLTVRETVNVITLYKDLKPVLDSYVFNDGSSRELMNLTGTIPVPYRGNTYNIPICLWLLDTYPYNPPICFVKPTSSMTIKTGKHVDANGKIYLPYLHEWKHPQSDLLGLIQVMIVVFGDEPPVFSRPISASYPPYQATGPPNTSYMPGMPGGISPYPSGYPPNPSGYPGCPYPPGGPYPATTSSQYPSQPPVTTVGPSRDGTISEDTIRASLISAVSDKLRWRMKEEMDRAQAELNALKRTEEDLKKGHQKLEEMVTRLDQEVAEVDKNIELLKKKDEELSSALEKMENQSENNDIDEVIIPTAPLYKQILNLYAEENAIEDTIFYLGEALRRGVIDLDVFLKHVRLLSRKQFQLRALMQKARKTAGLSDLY
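Fluorescence polarization binding of Tsg101 binding domain (10 uM final) to FITC-labeled PTAP peptide (50 nM final) in HEPES pH 7.5 buffer with NaCl, Tween 20, EDTA, TCEP. Compounds added before peptide; binding 20 min at RT.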
* = called active by the depositor; i = inactive; ? = inconclusive; . = not tested or not shown; [ ] = dose if it differs, or a comment. Unless noted, calls come from the whole dose curve; as a rule, active = well fitted curve in the direction sought with a large enough effect; inconclusive = small, poorly fitted or top-dose-only effect, or another doubt; inactive = no such curve, though single readings can be large; an effect the other way counts as inactive or inconclusive. Potency is the fitted concentration of half-maximal effect.

SMILES | SW480 rereplic | MCF10A rerep | KB-V1 cytotox | RGS4 inhibitor | KB-3-1 tox | PTAP TSG101 blk
COc1cc2c(cc1OC)CN(S(=O)(=O)c1cccs1)CC2 | 108% | -98% | 18µM* | -27% | i | -4%
CCOC(=S)SCC(=O)N1CCc2cc(OC)ccc2C1C1C(=O)CCCC1=O (stereo unspecified) | 10µM* | ? | ? | -9% | ? | 0%
COCc1cc(C)nc2c1C(=O)NC(c1ccc(F)cc1)N2Cc1ccccc1 (stereo unspecified) | . | . | i | 7% | i | .
O=C1NNC(=O)C1c1ccccc1 | 0% | -2% | i | 6% | i | -1%
CCc1nnc2c3ccccc3nc(N3CCN(c4cc(Cl)ccc4C)CC3)n12 | . | . | i | 22% | i | .
COc1cccc(C(=O)NCCS(=O)(=O)N2CCC(C)CC2)c1 | -4% | 6% | 23µM* | -19% | i | 0%
COC(=O)C(CC(C)C)N(Cc1cc(OC)cc(OC)c1)S(=O)(=O)c1ccccc1Br (stereo unspecified) | 21µM* | 19% | i | -21% | i | -4%
C[N+]1(CC(=O)c2ccccc2)CCc2ccccc2C1 (stereo unspecified) | . | . | i | . | i | .
COc1ccc(-c2nc(CSCC(=O)NCCC(C)C)c(C)o2)cc1OC | . | . | i | 7% | i | .
O=C(Nc1ccc2c(c1)CCC2)c1ccc(Br)o1 | -1%[9.22 µM] | 21µM* | i | 20%[11.4 µM] | i | 2%
CCCn1nnc(NC(=O)C(C)Oc2ccc(Cl)cc2Cl)n1 (stereo unspecified) | -8% | 2% | ? | -10% | i | -5%
CCOC(=O)c1c(C)nc2sc3c(=O)n(-c4ccc(OC)cc4)cnc3c2c1-c1ccc(OC)cc1 | 1% | -2% | i | 1% | i | -6%
CC(/C=N/NC(=O)c1ccncc1)=C\c1ccc(C(C)C)cc1 | 1% | ? | 10µM* | -3% | i | -11%
Cc1cc(Br)ccc1NC(=O)c1ccccc1-c1ccccc1 | 27% | -2% | 13µM* | -5% | i | 3%
C[C@H]1C=CC(=O)C[C@H]1c1c(F)cccc1Cl | . | . | . | 10% | . | .
CCCCCn1c(CCCNC(=O)c2cccc(C)c2)nc2ccccc21 | . | . | i | 8% | i | .
Cc1cc(-c2ccc(C)c(S(=O)(=O)N3CCC(C)CC3)c2)on1 | . | . | ? | 17% | i | .
CCN1CCN(c2nc3c(C)cccn3c(=O)c2/C=C(\C#N)C(=O)NC)CC1 | 7% | 5.8µM* | i | 18% | i | -2%
Cc1ccc(C)c(N2CCN(C(=O)C3CCN(S(=O)(=O)c4cn(C)cn4)CC3)CC2)c1 | . | . | . | 12% | . | .
CC12CCC3c4ccc(O)cc4CCC3C1CCC2=O (stereo unspecified) | -87% | 2% | ? | 4% | i | -5%
COc1cccc(/C=C/c2nc(S(=O)(=O)c3ccccc3)c(N(C)C)o2)c1 | ? | 12µM* | i | ? | i | 0%
O=C(CSc1nc2ccccc2n1CC(=O)N1CCCC1)N1CCN(C(=O)c2ccco2)CC1 | 24% | -51% | i | -15% | i | -8%
Cc1cc(-c2n[nH]c(=S)n2/N=C/C(Cl)=C/c2ccccc2)n[nH]1 | ? | 4.6µM* | 21µM* | ? | ? | 1%
N#Cc1c(C(F)(F)F)cc(-c2cccs2)nc1SC(C(=O)O)c1ccccc1 (stereo unspecified) | -14% | 21µM* | i | -42% | i | -4%
Cc1ccc(NC(=O)CN2c3cccc4cccc(c34)S2(=O)=O)cc1S(=O)(=O)N1CCOCC1 | ? | 4% | 3.7µM* | 6% | ? | -3%
SMILES | SW480 rereplic | MCF10A rerep | KB-V1 cytotox | RGS4 inhibitor | KB-3-1 tox | PTAP TSG101 blk
COc1ccc2c(c1)C(=O)[C@@H](O)[C@H](c1ccc(OC)c(Br)c1)O2 | 12µM* | ? | i | -16% | ? | -4%
COc1cc(C=C(c2nc3ccccc3s2)c2nc3ccccc3s2)cc(OC)c1O | ? | ? | ? | -45% | i | -2%
COc1cc(Nc2nc(-c3ccccc3)c3cc(C)ccc3n2)cc(OC)c1OC | 5% | ? | 21µM* | 14%[11.4 µM] | ? | -6%
COc1ccc(-c2nc3scc(CCNS(=O)(=O)c4cccs4)n3n2)cc1 | . | . | . | 11% | . | .
O=C(/C=C/Sc1ccccc1)c1ccc(Cl)cc1 | 17% | -2% | i | ? | i | -17%
CN(Cc1cccs1)C(=O)Cn1cnc2cc([N+](=O)[O-])ccc2c1=O | -13% | 0.82µM* | i | 8% | i | -4%
CC(C)c1ccc(NC(=O)c2csnn2)cc1 | 0% | 19% | i | -2% | ? | -5%
O=S(c1ccc2ccccc2c1)c1cnns1 (stereo unspecified) | ? | 13µM* | ? | -34% | i | -6%
COc1ccc(-c2sc3cc(OC)c(OC)cc3c2-c2ccc(O)cc2)cc1 | 21µM* | ? | i | 28% | i | -1%
COCCN(CC1CCCN(C2Cc3ccccc3C2)C1)C(=O)c1ccc(C(C)=O)cc1 (stereo unspecified) | 0.32µM* | ? | i | 36% | i | -7%
O=C(NC1CCN(Cc2ccccc2)CC1)C12CC3CC(CC(C3)C1)C2 | 0% | 7% | 26µM* | 4% | i | 0%
Cc1ccc(NC(=O)c2c(C)oc3ccc(O)c(CN4CCCCCC4)c23)cc1 | . | . | . | -22% | . | .
CCOC(=O)N1CCc2c(sc3c2C(=O)NC(c2ccccc2)N3)C1 (stereo unspecified) | 9.2µM* | ? | i | -16% | ? | 0%
COc1cc(C(=O)N=c2sc3c(C)ccc(OC)c3n2C)cc(OC)c1OC | -4% | 14% | i | 8% | ? | -5%
CCOC(=O)c1ccc(N2C(=O)[C@@H](c3ccccc3)[C@H]2c2ccccc2)cc1 | -1% | ? | i | -2% | i | 0%
COc1cc(CN2CC(=O)N(c3ccc(C)c(C)c3)C2=S)cc(OC)c1OC | ? | 24% | 16µM* | -20% | ? | -3%
Cc1cc(SCC(=O)c2ccc(O)c(O)c2)n2nc(C)c(-c3ccccc3)c2n1 | 7.3µM* | ? | ? | -2%[11.4 µM] | ? | -3%
CCC(C)Sc1cccc(-c2nc3ccc(C)cn3c2NC2CCCCC2)c1 (stereo unspecified) | -28%[9.22 µM] | ? | ? | 7% | i | 2%
